# According to PubChem BioAssay (NCI):
# About 79,000 compounds went through this panel and 15% of them were active in at least one assay; those are over-represented in the sample as a whole. Unmarked numbers belong to inactive results. Active and inactive are the calls of the source. Rule as the data show it: active = growth inhibition above about 70%; inactive = the rest.
# Legend:
# [1] = NCI Yeast Anticancer Drug Screen. Data for the rad52 strain (AID 147);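 also: 0% = growth of vehicle-treated control cultures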; conditions: S. cerevisiae rad52 mutant growth inhibition, hits give high values
# Summary of the method: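 Growth of repair-deficient yeast cells was compared between compound-treated and vehicle-treated cultures to give percent inhibition.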
# [2] = NCI Yeast Anticancer Drug Screen. Data for the wt1 strain (AID 149);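 also: 0% = growth of vehicle-treated wt1 cultures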; conditions: S. cerevisiae wt1 strain (SPY 50644) growth inhibition, hits give high values
# Summary of the method: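 wt1 strain grown with compound or vehicle; inhibition taken from the growth difference.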
# [3] = NCI Yeast Anticancer Drug Screen. Data for the rad50EPP+ strain (AID 151);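 also: 0% = growth of vehicle-treated control cultures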; conditions: S. cerevisiae rad50 mutant strain, hits give high values
# Summary of the method: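 Measured: growth inhibition of rad50EPP+ yeast. Reference: vehicle-treated controls. Screen uses strains with defined genetic alterations in DNA damage repair or cell cycle control.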
# [4] = NCI Yeast Anticancer Drug Screen. Data for the mgt1 strain (AID 153); conditions: S. cerevisiae mgt1 mutant growth inhibition, hits give high values
# Summary of the method: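 Compounds were applied to mgt1 mutant yeast, and growth was then compared against vehicle-treated control cultures to give percent inhibition.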
# [5] = NCI Yeast Anticancer Drug Screen. Data for the rad50 strain (AID 155);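 also: 0% = growth of vehicle-only cultures of the same strain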; conditions: S. cerevisiae rad50 strain growth inhibition, hits give high values
# Summary of the method: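 DNA repair mutant yeast, compound exposure, growth read-out; inhibition is taken relative to vehicle.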
# [6] = NCI Yeast Anticancer Drug Screen. Data for the mec2-1 strain (AID 157); conditions: S. cerevisiae mec2-1 strain, hits give high values
# Summary of the method: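 Compounds were applied to mec2-1 yeast cells. Their growth was then compared with that of vehicle-treated cultures to give growth inhibition.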
# [7] = NCI Yeast Anticancer Drug Screen. Data for the rad14 strain (AID 159);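 also: 0% = growth of vehicle-treated control cultures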; conditions: S. cerevisiae rad14 strain growth inhibition, hits give high values
# Summary of the method: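 DNA repair-defective yeast, compound-exposed; % growth inhibition derived by comparison with vehicle-treated controls.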
# [8] = NCI Yeast Anticancer Drug Screen. Data for the sgs1 mgt1 strain (AID 161);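 also: 0% = growth of cultures given vehicle only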; conditions: S. cerevisiae sgs1 mgt1 strain, hits give high values
# Summary of the method: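 Percent growth inhibition was derived by comparing compound-exposed mutant yeast with vehicle-exposed cultures. The strain carries alterations in DNA damage repair.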
# [9] = NCI Yeast Anticancer Drug Screen. Data for the CLN2oe strain (AID 163);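 also: 0% = growth of vehicle-only control cultures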; conditions: S. cerevisiae CLN2oe strain, hits give high values
# Summary of the method: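 Cells of an engineered yeast line with disturbed cell-cycle regulation are treated with compound. Inhibition of growth is then calculated relative to the vehicle-treated reference.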
# [10] = NCI Yeast Anticancer Drug Screen. Data for the cln2 rad14 strain (AID 165);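 also: 0% = growth equal to vehicle treated cultures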; conditions: S. cerevisiae cln2 rad14 strain, hits give high values
# Summary of the method: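 Strain: cln2 rad14 yeast, altered in cell cycle control and DNA damage repair. Read-out: growth inhibition vs vehicle.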
# [11] = NCI Yeast Anticancer Drug Screen. Data for the bub3 strain (AID 167); conditions: S. cerevisiae bub3 mutant strain, hits give high values
# Summary of the method: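 In this screen, a yeast mutant lacking normal mitotic checkpoint function is challenged with compound. Relative growth versus vehicle gives the inhibition value.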
# [12] = NCI Yeast Anticancer Drug Screen. Data for the mlh1 strain (AID 171);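 also: 0% = growth of vehicle-treated control cultures of the same strain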; conditions: S. cerevisiae mlh1 strain growth inhibition, hits give high values
# Summary of the method: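 Test agents were incubated with yeast bearing a defined DNA damage repair or cell cycle control alteration; values are growth inhibition normalised to vehicle-treated cultures.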
# [13] = NCI Yeast Anticancer Drug Screen. Data for the sgs1 strain (AID 173);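 also: 0% = growth of vehicle-only control cultures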; conditions: S. cerevisiae sgs1 mutant, hits give high values
# Summary of the method: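 Strain with an altered DNA repair or cell cycle pathway exposed to compound. Growth then measured. Value = inhibition versus vehicle control.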
# [14] = NCI Yeast Anticancer Drug Screen. Data for the mlh1 rad18 strain (AID 175); conditions: S. cerevisiae mlh1 rad18 strain growth inhibition, hits give high values
# Summary of the method: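 A repair-deficient yeast strain is exposed to test compound, and growth is scored relative to vehicle-treated controls.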
# [15] = NCI Yeast Anticancer Drug Screen. Data for the rad18 strain (AID 177); conditions: S. cerevisiae rad18 mutant growth inhibition, hits give high values
# Summary of the method: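 DNA-repair-defective yeast; compound treatment; growth inhibition scored against vehicle.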
# [16] = NCI Yeast Anticancer Drug Screen. Data for the wt2 strain (AID 169);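 also: 0% = growth of vehicle-treated yeast cultures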; conditions: S. cerevisiae wt2 strain growth inhibition, hits give high values
# Summary of the method: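 Growth of compound-treated yeast is measured and expressed as inhibition relative to vehicle-only controls.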
# [17] = at 5.0 µM (retest, dose inferred, filed as 0.5)
# [18] = at 50.0 µM (retest, dose inferred, filed as 5.0)
smiles,measurement,setting,value
Nc1ccc(S(=O)(=O)Nc2ccc(Nc3c4ccccc4nc4ccccc34)cc2)cc1,growth inhibition,[1]; at 1.2 µM,21%
same,growth inhibition,[1]; at 3.7 µM,69%
same,growth inhibition,[1]; at 11.0 µM,88% (active)
same,growth inhibition,[1]; at 33.0 µM,93% (active)
same,growth inhibition,[1]; at 100.0 µM,95% (active)
same,growth inhibition,[2]; at 1.2 µM,2%
same,growth inhibition,[2]; at 3.7 µM,19%
same,growth inhibition,[2]; at 11.0 µM,18%
same,growth inhibition,[2]; at 33.0 µM,18%
same,growth inhibition,[2]; at 100.0 µM,43%
same,growth inhibition,[3]; at 1.2 µM,8%
same,growth inhibition,[3]; at 3.7 µM,56%
same,growth inhibition,[3]; at 11.0 µM,77% (active)
same,growth inhibition,[3]; at 33.0 µM,76% (active)
same,growth inhibition,[3]; at 100.0 µM,79% (active)
same,growth inhibition,[4]; at 1.2 µM,4%
same,growth inhibition,[4]; at 3.7 µM,4%
same,growth inhibition,[4]; at 11.0 µM,3%
same,growth inhibition,[4]; at 33.0 µM,13%
same,growth inhibition,[4]; at 100.0 µM,50%
same,growth inhibition,[5]; at 1.2 µM,22%
same,growth inhibition,[5]; at 3.7 µM,66%
same,growth inhibition,[5]; [17],59%
same,growth inhibition,[5]; at 11.0 µM,86% (active)
same,growth inhibition,[5]; at 33.0 µM,93% (active)
same,growth inhibition,[5]; [18],87% (active)
same,growth inhibition,[5]; at 50.0 µM,79.1% (active)
same,growth inhibition,[5]; at 100.0 µM,94% (active)
same,growth inhibition,[6]; at 1.2 µM,0%
same,growth inhibition,[6]; at 3.7 µM,11%
same,growth inhibition,[6]; [17],-24%
same,growth inhibition,[6]; at 11.0 µM,6%
same,growth inhibition,[6]; at 33.0 µM,19%
same,growth inhibition,[6]; [18],31%
same,growth inhibition,[6]; at 50.0 µM,57.4%
same,growth inhibition,[6]; at 100.0 µM,77% (active)
same,growth inhibition,[7]; at 1.2 µM,7%
same,growth inhibition,[7]; at 3.7 µM,18%
same,growth inhibition,[7]; at 11.0 µM,14%
same,growth inhibition,[7]; at 33.0 µM,25%
same,growth inhibition,[7]; at 100.0 µM,58%
same,growth inhibition,[8]; [17],-7%
same,growth inhibition,[8]; [18],19%
same,growth inhibition,[8]; at 50.0 µM,21%
same,growth inhibition,[9]; at 1.2 µM,-29%
same,growth inhibition,[9]; at 3.7 µM,-5%
same,growth inhibition,[9]; at 11.0 µM,-15%
same,growth inhibition,[9]; at 33.0 µM,4%
same,growth inhibition,[9]; at 100.0 µM,33%
same,growth inhibition,[10]; [17],-3%
same,growth inhibition,[10]; [18],7%
same,growth inhibition,[10]; at 50.0 µM,13.8%
same,growth inhibition,[11]; at 1.2 µM,8%
same,growth inhibition,[11]; at 3.7 µM,31%
same,growth inhibition,[11]; [17],-18%
same,growth inhibition,[11]; at 11.0 µM,15%
same,growth inhibition,[11]; at 33.0 µM,4%
same,growth inhibition,[11]; [18],-4%
same,growth inhibition,[11]; at 50.0 µM,-22.1%
same,growth inhibition,[11]; at 100.0 µM,39%
same,growth inhibition,[12]; at 1.2 µM,4%
same,growth inhibition,[12]; at 3.7 µM,24%
same,growth inhibition,[12]; at 11.0 µM,23%
same,growth inhibition,[12]; at 33.0 µM,24%
same,growth inhibition,[12]; at 100.0 µM,60%
same,growth inhibition,[13]; at 1.2 µM,8%
same,growth inhibition,[13]; at 3.7 µM,17%
same,growth inhibition,[13]; at 11.0 µM,24%
same,growth inhibition,[13]; at 33.0 µM,43%
same,growth inhibition,[13]; at 100.0 µM,79% (active)
same,growth inhibition,[14]; [17],0%
same,growth inhibition,[14]; [18],19%
same,growth inhibition,[15]; at 1.2 µM,17%
same,growth inhibition,[15]; at 3.7 µM,11%
same,growth inhibition,[15]; at 11.0 µM,6%
same,growth inhibition,[15]; at 33.0 µM,6%
same,growth inhibition,[15]; at 100.0 µM,58%
C=C(C)[C@@H]1CCc2c(O)c(O)c(=O)cc(C)c2C1,growth inhibition,[1]; at 1.2 µM,0%
same,growth inhibition,[1]; at 3.7 µM,21%
same,growth inhibition,[1]; at 11.0 µM,38%
same,growth inhibition,[1]; at 33.0 µM,77% (active)
same,growth inhibition,[1]; at 100.0 µM,98% (active)
same,growth inhibition,[2]; at 1.2 µM,7%
same,growth inhibition,[2]; at 3.7 µM,25%
same,growth inhibition,[2]; at 11.0 µM,37%
same,growth inhibition,[2]; at 33.0 µM,58%
same,growth inhibition,[2]; at 100.0 µM,99% (active)
same,growth inhibition,[3]; at 1.2 µM,-3%
same,growth inhibition,[3]; at 3.7 µM,8%
same,growth inhibition,[3]; at 11.0 µM,39%
same,growth inhibition,[3]; at 33.0 µM,68%
same,growth inhibition,[3]; at 100.0 µM,98% (active)
same,growth inhibition,[4]; at 1.2 µM,10%
same,growth inhibition,[4]; at 3.7 µM,26%
same,growth inhibition,[4]; at 11.0 µM,41%
same,growth inhibition,[4]; at 33.0 µM,90% (active)
same,growth inhibition,[4]; at 100.0 µM,98% (active)
same,growth inhibition,[5]; at 1.2 µM,-10%
same,growth inhibition,[5]; at 3.7 µM,11%
same,growth inhibition,[5]; [17],41%
same,growth inhibition,[5]; at 11.0 µM,37%
same,growth inhibition,[5]; at 33.0 µM,80% (active)
same,growth inhibition,[5]; [18],97% (active)
same,growth inhibition,[5]; at 50.0 µM,91.6% (active)
same,growth inhibition,[5]; at 100.0 µM,98% (active)
same,growth inhibition,[6]; at 1.2 µM,2%
same,growth inhibition,[6]; at 3.7 µM,22%
same,growth inhibition,[6]; [17],41%
same,growth inhibition,[6]; at 11.0 µM,32%
same,growth inhibition,[6]; at 33.0 µM,61%
same,growth inhibition,[6]; [18],99% (active)
same,growth inhibition,[6]; at 50.0 µM,93% (active)
same,growth inhibition,[6]; at 100.0 µM,98% (active)
same,growth inhibition,[7]; at 1.2 µM,-30%
same,growth inhibition,[7]; at 3.7 µM,-14%
same,growth inhibition,[7]; at 11.0 µM,37%
same,growth inhibition,[7]; at 33.0 µM,85% (active)
same,growth inhibition,[7]; at 100.0 µM,99% (active)
same,growth inhibition,[8]; [17],46%
same,growth inhibition,[8]; [18],99% (active)
same,growth inhibition,[8]; at 50.0 µM,92.8% (active)
same,growth inhibition,[10]; [17],3%
same,growth inhibition,[10]; [18],93% (active)
same,growth inhibition,[10]; at 50.0 µM,91.3% (active)
same,growth inhibition,[11]; at 1.2 µM,8%
same,growth inhibition,[11]; at 3.7 µM,23%
same,growth inhibition,[11]; [17],52%
same,growth inhibition,[11]; at 11.0 µM,43%
same,growth inhibition,[11]; at 33.0 µM,82% (active)
same,growth inhibition,[11]; [18],96% (active)
same,growth inhibition,[11]; at 50.0 µM,92.2% (active)
same,growth inhibition,[11]; at 100.0 µM,98% (active)
same,growth inhibition,[16]; at 1.2 µM,-69%
same,growth inhibition,[16]; at 3.7 µM,-31%
same,growth inhibition,[16]; at 11.0 µM,-27%
same,growth inhibition,[16]; at 33.0 µM,91% (active)
same,growth inhibition,[16]; at 100.0 µM,97% (active)
same,growth inhibition,[12]; at 1.2 µM,25%
same,growth inhibition,[12]; at 3.7 µM,36%
same,growth inhibition,[12]; at 11.0 µM,55%
same,growth inhibition,[12]; at 33.0 µM,85% (active)
same,growth inhibition,[12]; at 100.0 µM,99% (active)
same,growth inhibition,[13]; at 1.2 µM,1%
same,growth inhibition,[13]; at 3.7 µM,24%
same,growth inhibition,[13]; at 11.0 µM,50%
same,growth inhibition,[13]; at 33.0 µM,81% (active)
same,growth inhibition,[13]; at 100.0 µM,98% (active)
same,growth inhibition,[14]; [17],57%
same,growth inhibition,[14]; [18],96% (active)
same,growth inhibition,[14]; at 50.0 µM,92.2% (active)
same,growth inhibition,[15]; at 1.2 µM,1%
same,growth inhibition,[15]; at 3.7 µM,34%
same,growth inhibition,[15]; at 11.0 µM,48%
same,growth inhibition,[15]; at 33.0 µM,76% (active)
same,growth inhibition,[15]; at 100.0 µM,98% (active)
